The campaign covered roughly 220,000 compounds. About 910 (0.41%) were called active. The sample holds actives, similar compounds and a random draw of the others, so the mix is not that of the screen.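 The calls were made as follows: active = primary inhibition above the hit cutoff, then over 50% inhibition at one or more dose response concentrations (cut at about 23% in these data, passing the limit was not always enough); inconclusive = conflicting primary data, or primary hits not chosen for dose response; inactive = low primary inhibition, or under 50% at every dose.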 Potency and affinity values are given separately.

The target in this assay is Aminopeptidase N (Plasmodium falciparum (isolate 3D7)) (UniProt O96935). The experiment in a line: malaria alanyl aminopeptidase activity blockers – biochemical, fluorogenic H-Leu-NHMec substrate, 1536-well (AID 1445).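 Also: plate controls were DMSO full reaction for no effect and no enzyme background for full effect.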 Particulars: recombinant M1AAP, H-Leu-NHMec fluorogenic kinetic assay; at 30 µM, active compounds read high unless noted.
Chain of Aminopeptidase N (Plasmodium falciparum (isolate 3D7)) (O96935 whole entry, looked up): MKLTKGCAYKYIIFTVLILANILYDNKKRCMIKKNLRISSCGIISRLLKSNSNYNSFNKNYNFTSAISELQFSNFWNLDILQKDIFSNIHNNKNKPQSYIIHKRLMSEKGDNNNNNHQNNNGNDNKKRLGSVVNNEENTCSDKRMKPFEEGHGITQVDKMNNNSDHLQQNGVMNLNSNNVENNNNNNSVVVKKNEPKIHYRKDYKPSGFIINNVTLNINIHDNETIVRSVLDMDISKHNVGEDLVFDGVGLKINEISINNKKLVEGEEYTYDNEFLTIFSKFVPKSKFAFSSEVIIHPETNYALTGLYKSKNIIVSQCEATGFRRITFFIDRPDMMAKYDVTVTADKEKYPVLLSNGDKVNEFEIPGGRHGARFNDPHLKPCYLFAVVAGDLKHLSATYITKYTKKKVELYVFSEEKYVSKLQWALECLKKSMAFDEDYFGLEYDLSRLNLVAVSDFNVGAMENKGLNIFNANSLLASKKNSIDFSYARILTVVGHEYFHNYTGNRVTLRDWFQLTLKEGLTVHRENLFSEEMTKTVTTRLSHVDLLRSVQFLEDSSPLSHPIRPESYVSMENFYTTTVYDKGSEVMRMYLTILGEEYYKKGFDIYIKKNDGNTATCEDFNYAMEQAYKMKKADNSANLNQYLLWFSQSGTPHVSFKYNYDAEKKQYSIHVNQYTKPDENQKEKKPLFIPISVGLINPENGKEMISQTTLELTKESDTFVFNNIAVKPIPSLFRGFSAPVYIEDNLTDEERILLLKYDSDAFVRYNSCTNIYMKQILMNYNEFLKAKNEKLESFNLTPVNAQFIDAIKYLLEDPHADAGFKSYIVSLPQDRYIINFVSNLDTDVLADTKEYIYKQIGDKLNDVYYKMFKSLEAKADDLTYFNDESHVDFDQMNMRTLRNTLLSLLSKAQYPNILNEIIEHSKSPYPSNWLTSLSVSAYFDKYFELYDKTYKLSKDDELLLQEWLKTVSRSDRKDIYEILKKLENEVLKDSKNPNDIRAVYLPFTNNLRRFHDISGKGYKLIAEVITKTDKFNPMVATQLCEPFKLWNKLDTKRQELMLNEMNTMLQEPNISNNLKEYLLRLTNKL
As usually defined, the inhibition is the relative decrease from the control value, in per cent. As to `CN(C)CCCNC(=O)c1ccc(Cl)c(S(=O)(=O)N(C)c2ccccc2)c1`, the inhibition is 7.27% (inactive).
`C=CCc1c(C)nc2c(C)cccc2c1SC(=N)N`: the inhibition was 1.57% (inactive).
Consider `COc1ccc(OC)c(C2=NOC(C(=O)Nc3cccnc3)C2)c1` (stereo not drawn), for which the inhibition is 7.85% (inactive).
The value for `CCc1cc(=O)oc2cc(C)cc(OCc3nn[nH]n3)c12` was 9.2% (inactive); that for `Cc1cc(C)cc(NC(=O)CCN2CC(C)OC(C)C2)c1` (stereo not drawn) was 0.2% (inactive).
With `COc1ccccc1N1CCN(c2ncnc3nc[nH]c23)CC1`, the inhibition was 3.64% (inactive).
The value for `N#C/C(=C\c1ccc(-c2cccc(Cl)c2)o1)C(=O)Nc1cccc2cccnc12` was -0.58% (inactive).
`CCCCCCOc1ccc(C(=O)NCCCn2ccnc2)cc1`: the inhibition is -4.66% (inactive).
For `NC(=O)c1ccccc1N/C=C1\CCCCC1=O`, the inhibition is 10.2% (inactive).
For the compound `O=C(CSc1ncn[nH]1)NN(c1ccccc1)c1ccccc1`, the inhibition is 0.8% (inactive).
For the compound `O=C1C2CC=C(Cl)CC2C(=O)N1CCN1CCOCC1` (stereo not drawn), the inhibition was 2.4% (inactive).
The value for `CCOC(=O)c1oc2ccccc2c1CN1CCN(C)CC1` was 0.88% (inactive).
Consider `COc1ccc([N+](=O)[O-])cc1NS(=O)(=O)c1ccccc1`, for which the inhibition is 6.84% (inactive).
`O=C(COC(=O)CCOc1ccccc1)NCc1ccco1`: the inhibition is 12.3% (inactive).
For the compound `Cc1ccc(S(=O)(=O)N(Cc2cc3cc4c(cc3[nH]c2=O)OCCO4)CC2CCCO2)cc1` (stereo not drawn), the inhibition is 8.8% (inactive).
For `O=C(Nc1nc2c(Br)cc(Br)cc2c(=O)s1)c1ccco1`, the inhibition is 3.61% (inactive).
Regarding `O=Cc1cn(CC(=O)N2CCc3ccccc32)c2ccccc12`, the inhibition was 2.93% (inactive).
The value for `Cc1ccc(N2CC(C(=O)Nc3cccc(F)c3)CC2=O)cc1` (stereo not drawn) was 2.83% (inactive); that for `CN(C)/C=C(\C=O)c1onc(-c2ccccc2Cl)c1C#N` was 6.68% (inactive); that for `O=C1CC(c2ccccc2F)c2c(c3ccccc3[nH]c2=O)O1` (stereo not drawn) was 0.7% (inactive).
Turning to `Cc1cc(C)cc(OCC(=O)N(Cc2cccs2)C2CCS(=O)(=O)C2)c1` (stereo not drawn), the inhibition was 2.35% (inactive).
As for `Cn1c(=O)c2cc(S(=O)(=O)Nc3cc(C(=O)O)cc(C(=O)O)c3)ccc2n(C)c1=O`, the inhibition was 2.45% (inactive).
The value for `COC(=O)c1cc(=O)n(Cc2ccc3c(c2)OCO3)c(=Nc2ccc(F)cc2)s1` was 15.5% (inactive); that for `O=C1c2oc3ccc(F)cc3c(=O)c2C(c2cccc(O)c2)N1CCCN1CCOCC1` (stereo not drawn) was -3% (inactive).
Take `COc1ccc(-c2cc(-c3cccnc3)c(C#N)c(N)n2)cc1`: the inhibition is 11.1% (inactive).
On to `CCc1c(C)[nH]n(-c2nc(-c3ccccc3)cs2)c1=O`, for which the inhibition is -3.51% (inactive).
With `C/C(N)=C(/C#N)C(=O)COC(=O)Cc1coc2cc(C)ccc12`, the inhibition was 4.44% (inactive).
As for `N#Cc1cc2c(nc1SCc1ccccc1)CCCC2`, the inhibition was 5.77% (inactive).
In the case of `COc1ccc(C(=O)C2CCCN(C(=O)c3cc(C(C)C)no3)C2)cc1F` (stereo not drawn), the inhibition was 0.4% (inactive).
In the case of `CC(C)(C)NC(=O)CSc1nnc(Cc2ccccc2)n1CC1CCCO1` (stereo not drawn), the inhibition is 2.88% (inactive).
`O=C(NCc1cccs1)C1CCCN(S(=O)(=O)c2ccc(Br)s2)C1` (stereo not drawn): the inhibition is 18.8% (inactive).
The value for `COc1ccc(C2=NN(C(=O)CCC(=O)O)C(c3cccs3)C2)cc1` (stereo not drawn) was 6.04% (inactive); that for `Cc1ccc(C(=O)C(OC(=O)c2cnccn2)c2ccccc2)cc1` (stereo not drawn) was 1.17% (inactive); that for `COc1ccc(/C=C/C(=O)c2ccc(Cl)s2)cc1O` was 9.54% (inactive).
As for `O=C(O)c1ccc(N2C(=O)c3[nH]nc(-c4ccccc4)c3C2c2ccccc2)cc1` (stereo not drawn), the inhibition is 2.78% (inactive).
The value for `COc1ccc(N)cc1C#N` was 2.91% (inactive); that for `CC(=O)N1CCc2cc(S(=O)(=O)CCC(=O)Nc3ccc4c(c3)OCCO4)ccc21` was 7.36% (inactive); that for `Cc1ccc(C(=O)NCC(=O)OCC(=O)c2c(N)n(C)c(=O)n(C)c2=O)s1` was 5.58% (inactive).
Take `CC(=O)Nc1ccc2nc(NC(=O)c3cccs3)sc2c1`: the inhibition is 4.98% (inactive).
As for `O=C(Nc1ccc2c(c1)OCO2)C1CCCN(S(=O)(=O)c2cccs2)C1` (stereo not drawn), the inhibition was 13.9% (inactive).
Regarding `CCOCCCNC(=O)CN(c1cc([N+](=O)[O-])ccc1OC)S(C)(=O)=O`, the inhibition is 2.57% (inactive).
On to `CC(=O)c1ccc(N2CCN(C(=S)NCCCN(C)C)CC2)cc1`, for which the inhibition was 6.58% (inactive).
Regarding `O=C(Cn1cc(C(F)(F)F)cc(Cl)c1=O)Nc1cc(S(=O)(=O)N2CCOCC2)ccc1Cl`, the inhibition is 7.22% (inactive).
`CCOc1ccccc1NC(=O)CSc1nc2nc(-c3cccs3)cc(C(F)(F)F)c2c(=O)[nH]1`: the inhibition is 3.01% (inactive).
Turning to `Cc1c(N=Cc2nc3ccccc3n2C)c(=O)n(-c2ccccc2)n1C`, the inhibition was 27.3% (active).
Regarding `Oc1ccc(C2C(c3ccccc3)=NN=C(c3ccc(Cl)cc3)N2O)c(O)c1` (stereo not drawn), the inhibition was 12.1% (inactive).
For the compound `CCCS(=O)(=O)N1CCC(C(=O)c2cccc(C(F)(F)F)c2)CC1`, the inhibition is 23.4% (active).
The value for `CC(=O)N1N=C(c2ccc(C)cc2)CC1c1ccco1` (stereo not drawn) was 6.1% (inactive); that for `Cc1nc2ccc(Cl)cc2c(-c2ccccc2Cl)c1CC(=O)O` was -0.5% (inactive); that for `CC(C)CN(CCOc1cccc(N2C(=O)C3=C(CCCC3)C2=O)c1)CC(C)C` was 3.32% (inactive).
As for `CCCCc1nc(NCCN)c(C#N)c2c1CSC(C)(C)C2`, the inhibition was 2.56% (inactive).
The value for `COc1ccc(OCCSc2nnc(CC(=O)Nc3cccc(Cl)c3Cl)n2C)cc1` was 23.6% (active).
`O=C(NCc1cccs1)C1CCN(S(=O)(=O)c2cccc3cccnc23)CC1`: the inhibition was 45.9% (active).
As to `CCOc1ccc(N2CC(=O)N/C2=N\c2nc(C)cc(C)n2)cc1`, the inhibition is 0.69% (inactive).
The value for `CCN1C(=S)SC(=O)C1=C1C=C(C)OC(C)=C1` was 0.47% (inactive); that for `CC(C)C(=O)N(c1ccc2oc(=O)sc2c1)S(=O)(=O)c1cccs1` was 6.95% (inactive); that for `Cc1ccc2c(c1)c1nnc(SCC(=O)N3CCN(c4ccc(F)cc4)CC3)nc1n2CC(=O)O` was 2.3% (inactive).
The value for `O=C1/C(=C/c2cccs2)SC(=S)N1c1ccccc1` was 5.36% (inactive); that for `CC(C)(C)NC(=O)CN(C(=O)CS(=O)CC(=O)Nc1ccc(F)cc1)c1ccc(Cl)cc1` (stereo not drawn) was 3.41% (inactive); that for `CCCCOC(=O)Nc1nnc(CCOCC)s1` was 2.38% (inactive).
The value for `COc1ccc(S(=O)(=O)N2CCC(C(=O)NCc3cccs3)CC2)cc1` was 6.28% (inactive).
As for `O=C(c1ccco1)N1CCN(Cc2cccnc2)CC1`, the inhibition is 3.43% (inactive).
Take `Cc1nc(SCC(=O)Nc2ccccc2)c2oc3ccccc3c2n1`: the inhibition was -7.15% (inactive).
On to `COc1ccc(/C=C2\SC(=O)N(CCC(=O)Nc3ccccc3)C2=O)cc1OC`, for which the inhibition is 7.25% (inactive).
`CCC(C)(C)NC(=O)CN(Cc1ccccc1Cl)C(=O)CCC(=O)Nc1cc(C)ccn1`: the inhibition is 1.69% (inactive).
For the compound `Cc1ccn2c(Nc3ccc4c(c3)OCO4)c(-c3ccccn3)nc2c1`, the inhibition is 12.3% (inactive).
Consider `O=S(=O)(Nc1cccnc1)c1cc(Cl)ccc1Cl`, for which the inhibition is 25.4% (active).
The value for `COC(=O)c1ccc(CSc2nc3c(c(=O)n2-c2ccccc2)SCC3)o1` was 5.07% (inactive); that for `Cc1cccc(C)c1NC(=O)CCCSc1nc2ccccc2s1` was -3.68% (inactive).
The value for `Cc1[nH]c(=O)c(C#N)c(C)c1Cc1ccc(Cl)cc1Cl` was 4.22% (inactive); that for `COc1ccc(NC(=O)NCc2ccco2)c(OC)c1` was 1.06% (inactive).
Take `O=C(NCc1ccccc1Cl)c1ccc(CSc2nc3ccncc3[nH]2)cc1`: the inhibition is 1.57% (inactive).
For `CC12CCC(=O)N1c1ccccc1C(=O)N2c1ccccc1` (stereo not drawn), the inhibition is 5.47% (inactive).
Take `CCOc1cc(/C=C2\SC(=O)N(c3ccc(O)cc3)C2=O)ccc1O`: the inhibition is 15.2% (inactive).
For the compound `CC1CCN(CC(=O)Nc2cccc([N+](=O)[O-])c2)CC1`, the inhibition is -0.43% (inactive).
In the case of `CCCCc1cc(=O)oc2cc(OCC(=O)N(CC)CC)c(Cl)cc12`, the inhibition is 6.8% (inactive).
In the case of `CCc1cc(=O)oc2cc(C)c(CN3CCCC(C)C3)c(O)c12` (stereo not drawn), the inhibition is 2.92% (inactive).
For the compound `O=C(NN1C(=O)/C(=C/C=C/c2ccco2)SC1=S)c1ccncc1`, the inhibition is 17.5% (inactive).
Take `COc1ccc(CCNC(=O)C2CCN(S(=O)(=O)c3cc(OC)ccc3OC)CC2)cc1`: the inhibition is 14.3% (inactive).
The value for `C=CCn1c(SCC(=O)/C(C#N)=C(\C)N)nc2sc(CC)cc2c1=O` was 5.1% (inactive).
Consider `O=C(Cc1ccc(-c2ccccc2)cc1)NCc1ccccc1`, for which the inhibition is -0.4% (inactive).
With `O=C(O)c1cccc(-n2cccc2/C=C2\SC(=O)N(Cc3ccccc3F)C2=O)c1`, the inhibition is 15.3% (inactive).
Turning to `C/C(CC(=O)N1CCCC1)=N\NC(=O)c1cc2ccccc2cc1O`, the inhibition was 10.8% (inactive).
As for `CCOCCn1cnc2sc(C(=O)NCC(=O)OCC)c(C)c2c1=O`, the inhibition is 1.07% (inactive).
Consider `O=C(Nn1c(Cc2ccccc2)nc2ccccc2c1=O)c1c(O)c2cccc3c2n(c1=O)CCC3`, for which the inhibition was -0.5% (inactive).
Regarding `Cc1ccc(N=Nc2c(C)[nH]n(-c3ccccc3)c2=O)c(C)c1`, the inhibition was 3.7% (inactive).
Turning to `CCOc1ccc(N2CC(C(=O)Nc3ccc(S(=O)(=O)Nc4ncccn4)cc3)CC2=O)cc1` (stereo not drawn), the inhibition is 20.6% (inactive).
Regarding `Cc1ccc(Oc2ccc(OCC(=O)NC(C)C(=O)O)cc2)cc1` (stereo not drawn), the inhibition is 12.1% (inactive).
